Reference: PubChem BioAssay (NCI)
About 83,000 compounds went through this panel and 20% of them were active in at least one assay; those are over-represented in the sample as a whole.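 Step 1: grow cells in 96-well plates. Step 2: add test compound at a single concentration. Step 3: incubate 48 h. Step 4: record percent growth.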 Unmarked numbers belong to inactive results. Activity calls are given as the source filed them. Rule for the calls: active = growth percent below 10; inactive = the rest.

Test system: COLO 205 colon
Assay: NCI-60 one-dose screen, 48 h (100 = growth as untreated, 0 = no growth, -100 = all killed)
Conditions: 10 µM unless noted

SMILES	growth
C=CC(=O)Nc1cccc(-c2nc(SC)nc(NCc3ccccc3)c2C#N)c1	98%
COC(=O)c1cccc(NC(=O)c2ccc(-c3cccc(N)c3)o2)c1	112%
N#Cc1c(-c2ccc(Cl)cc2)nc(N=Nc2c(O)[nH]c3ccc(Cl)cc23)nc1N1CCOCC1	105%
N#CN1CCC[C@H]1C(=O)N1CCc2c(-c3[nH]nc4ncccc34)cccc21	-77.5% (active)

Test system: DU-145 prostate
Assay: as above
Conditions: 10 µM unless noted

SMILES	growth
Nc1ccc(S(=O)(=O)O)c2ccc(N=Nc3ccc(N=Nc4ccc(S(=O)(=O)O)cc4)c4ccccc34)c(O)c12	110%
CSc1ccc(-c2n[nH]nc2-c2cc3ccccc3s2)cc1	74.3%
COc1ccc(C(=O)COc2ccc(/C=C3\COc4ccc(OC)cc4C3=O)cc2)cc1	107%
COc1cc(C=Nc2oc(-c3ccccc3)c(-c3ccccc3)c2C#N)cc(CN2CCCCC2)c1O	107%
O=C1CC[C@H](c2ccc(O)c3c2C(=O)[C@@H]2O[C@@H]2C3=O)c2cccc(O)c21	21.1%
C#CC(F)(F)[C@]1(O)CC[C@H]2[C@@H]3CCC4=CC(=O)CCC4=C3[C@@H](c3ccc(C(C)=O)cc3)C[C@@]21C	86.4%
O=C(Cc1ccccc1Nc1c(Cl)cccc1Cl)NN1C(=O)/C(=C/c2ccc(Br)cc2)SC1=S	109%
Cc1nn(-c2cc(=O)[nH]c3ccccc23)c(N)c1C#N	107%
CCn1c(Cc2ccccc2Nc2c(Cl)cccc2Cl)nnc1SCC(=O)NN1C(=O)/C(=C/c2cc(OC)c(O)c(OC)c2)SC1=S	48.8%
